Assay results reported in the supplement of paper PMC13380429.

test system: Vero E6 infected with SARS-CoV-2; assay: morphology score (similarity to uninfected cells); higher = more like uninfected cells; conditions: 24 h

SMILES	morphology score
O=C1C=CC[C@@H]2[C@H]3CCCN4CCC[C@@H](CN12)[C@@H]34 [sophocarpine] (10 µM)	-0.0321
CCCCNc1ncc(-c2ccc(CN3CCOCC3)cn2)c(N[C@H]2CC[C@H](O)CC2)n1 (10 µM)	0.102
OC[C@H]1O[C@@H](O[C@@H]2[C@H](O)[C@@H](O)[C@H](O[C@H]3[C@H](O)[C@@H](O)C(O)O[C@@H]3CO)O[C@@H]2CO)[C@H](O)[C@@H](O)[C@H]1O (stereo partly drawn) [4-galactosyllactose] (10 µM)	-0.0673
CN(CCCN1c2ccccc2CCc2ccccc21)CC(=O)c1ccc(Cl)cc1 [lofepramine] (10 µM)	-0.0945
COC1(C2=NCCN2)COc2ccccc2O1 (stereo not drawn) (10 µM)	0.0681
CCCN1CCCC(c2cccc(O)c2)C1 (stereo in doubt) [preclamol] (10 µM)	-0.1
N=C(N)SCCc1ccc(OCc2ccc([N+](=O)[O-])cc2)cc1 (10 µM)	0.268
COCCCN1CCC(NC(=O)c2cc(Cl)c(N)c3c2OCC3)CC1 [prucalopride] (10 µM)	0.0302
CN1C/C=C/CCOc2cccc(c2)-c2ccnc(n2)Nc2cccc(c2)C1 (10 µM)	-0.0856
O=C1[C@H]2CCCC[C@H]2C(=O)N1CCCCN1CCN(c2nsc3ccccc23)CC1 [perospirone] (10 µM)	0.0481
NS(=O)(=O)NCc1csc2ccccc12 (10 µM)	0.212
Cc1cc(CC(=O)O)n(C)c1C(=O)c1ccc(Cl)cc1 [zomepirac] (10 µM)	0.117
Cc1sc2c(c1C)C(c1ccc(Cl)cc1)=N[C@@H](CC(=O)Nc1ccc(O)cc1)c1nnc(C)n1-2 (10 µM)	-0.169
Nc1ccc(-c2nc3ccc(-c4nc5ccc(N)cc5[nH]4)cc3[nH]2)cc1 (10 µM)	-0.218
Cc1c(C(=O)NN2CCCCC2)nn(-c2ccc(Cl)cc2Cl)c1-c1ccc(Cl)cc1 [rimonabant] (10 µM)	0.17
O=C(c1ccc(F)cc1)C1CCN(CCCCc2ccccc2)CC1 [4-(4-fluorobenzoyl)-1-(4-phenylbutyl)-piperidine] (10 µM)	-0.00104
Cc1[nH]c(/C=C2\C(=O)Nc3ccc(S(=O)(=O)N(C)c4cccc(Cl)c4)cc32)c(C)c1C(=O)N1CCN(C)CC1 (10 µM)	0.493

SMILES	morphology score
NC(=O)c1cccc(N)c1 [3-amino-benzamide] (10 µM)	-0.037
CCCCC(=O)OCC(=O)[C@]1(O)Cc2c(O)c3c(c(O)c2[C@@H](O[C@H]2C[C@H](NC(=O)C(F)(F)F)[C@H](O)[C@H](C)O2)C1)C(=O)c1c(OC)cccc1C3=O [valrubicin] (0.833333 µM)	0.122
N=C(N)NC(=O)c1cnccn1 [pyrazinoylguanidine] (10 µM)	0.0685
C[C@@H](O[C@H]1OCCN(Cc2nn(P(=O)(O)O)c(=O)[nH]2)[C@H]1c1ccc(F)cc1)c1cc(C(F)(F)F)cc(C(F)(F)F)c1 [fosaprepitant-dimeglumine] (10 µM)	0.0215
O=C1COc2c(CCNCCN(C(=O)CCNCCc3ccc(Cl)c(Cl)c3)C3CCCCC3)ccc(O)c2N1 (10 µM)	-0.232
Nc1n[n+]([O-])c2ccccc2[n+]1[O-] [tirapazamine] (10 µM)	0.0691
CNC(=O)CN1CCC(Oc2cc3c(Nc4cccc(Cl)c4F)ncnc3cc2OC)CC1 (0.833333 µM)	-0.193
O=C(O)c1cccnc1C(=O)O [quinolinic-acid] (10 µM)	0.107
CCCCOc1ccc(OCCCN2CCOCC2)cc1 [pramoxine] (10 µM)	-0.0144
Cc1cc2c(F)c(Oc3ncnn4cc(OC[C@@H](C)OC(=O)[C@H](C)N)c(C)c34)ccc2[nH]1 [brivanib-alaninate] (10 µM)	0.385
CN(C)CCCOc1nn(Cc2ccccc2)c2ccccc12 [benzydamine] (10 µM)	0.4
CNc1nc(NCc2ccc(NS(C)(=O)=O)cc2Cl)cc(-c2ccccn2)n1 (10 µM)	0.193
CC1(C)S[C@@H]2[C@H](NC(=O)[C@H](N)c3ccccc3)C(=O)N2[C@H]1C(=O)O [ampicillin] (10 µM)	0.141
OC(CCCN1CCN(c2ncc(F)cn2)CC1)c1ccc(F)cc1 (stereo not drawn) (10 µM)	0.0906
Sc1nc2ccccc2s1 [benzo[d]thiazole-2(3H)-thione] (10 µM)	0.0522
CC(C)N(CC[C@H](c1ccccc1)c1cc(CO)ccc1O)C(C)C [5-hydroxymethyl-tolterodine] (10 µM)	0.191
